What all share (assay): cell viability relative to vehicle control; higher = less cytotoxic
Conditions in all cases: 10 µM

In one assay the test system is K562. An outline of the steps:
(§1)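 Each screen used CRISPR-edited mutant and wild-type clones from four leukaemia lines. Compounds were acoustically dispensed at a single 10 µM dose, and CellTiter-Glo luminescence was read after 48 h with the supernatant first removed. Viability was analysed in Genedata Screener and given as percent of the on-plate vehicle control.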

Another assay deals with MARIMO. The method, boiled down:
as §1

The test system of a further assay is MOLM14. The method, boiled down:
as §1

The test system of a further assay is OCI-AML2. An outline of the steps:
as §1

Where “and” joins values, the source holds several entries; their conditions need not be identical. Identical values can stand only once. Counter-ions that a name gives are not always drawn.

As a reminder, the cell viability is a read-out of living cells in per cent, often relative to untreated cells.

With `CC1(C)S[C@@H]2[C@H](NC(=O)[C@H](N)c3ccc(O)cc3)C(=O)N2[C@H]1C(=O)O` [Amoxicillin sodium (Amox)], the cell viability in the assay on K562 (SRSF2 genotype: SRSF2 P95H/wt) is 99.4% and 102%; with K562 (SRSF2 genotype: SRSF2 wt/wt), 105%; with MARIMO (SRSF2 genotype: SRSF2 P95H/wt), 105%; in the assay with MARIMO (SRSF2 genotype: SRSF2 wt/wt), 109%; in the assay on MOLM14 (SRSF2 genotype: SRSF2 P95H/wt) it was 96%; with MOLM14 (SRSF2 genotype: SRSF2 wt/wt) it was 103%. Further, the cell viability in the assay on OCI-AML2 (SRSF2 genotype: P95H/wt) was determined as 105%; with OCI-AML2 (SRSF2 genotype: wt/wt), 93.4%.
For `CNC(=O)c1nn(C)c2c1C(C)(C)Cc1cnc(Nc3ccc(N4CCN(C)CC4)cc3)nc1-2`, the cell viability is 34% and 36.5% with K562 (SRSF2 genotype: SRSF2 P95H/wt); 25.2% with K562 (SRSF2 genotype: SRSF2 wt/wt); 21.4% in the assay with MARIMO (SRSF2 genotype: SRSF2 P95H/wt); 22.6% in the assay with MARIMO (SRSF2 genotype: SRSF2 wt/wt); 16% in the assay on MOLM14 (SRSF2 genotype: SRSF2 P95H/wt); 5.62% in the assay with MOLM14 (SRSF2 genotype: SRSF2 wt/wt). The cell viability was 13.8% in the assay on OCI-AML2 (SRSF2 genotype: P95H/wt) and 19.4% with OCI-AML2 (SRSF2 genotype: wt/wt).
On to `CN1CCN(CCCN2c3ccccc3Sc3ccc(C(F)(F)F)cc32)CC1` [Trifluoperazine 2HCl], for which the cell viability is 25.7% and 36.9% in the assay on K562 (SRSF2 genotype: SRSF2 P95H/wt); 46.2% in the assay on K562 (SRSF2 genotype: SRSF2 wt/wt); 52.5% in the assay with MARIMO (SRSF2 genotype: SRSF2 P95H/wt); 50.8% with MARIMO (SRSF2 genotype: SRSF2 wt/wt); 45.9% in the assay on MOLM14 (SRSF2 genotype: SRSF2 P95H/wt); 58.7% in the assay with MOLM14 (SRSF2 genotype: SRSF2 wt/wt). Moreover, the cell viability in the assay on OCI-AML2 (SRSF2 genotype: P95H/wt) stood at 47.6%; in the assay with OCI-AML2 (SRSF2 genotype: wt/wt), 46.7%.
`CCCCCCCCCCCCCCCCOc1nc2ccc(C)cc2c(=O)o1` [Cetilistat]: the cell viability in the assay on K562 (SRSF2 genotype: SRSF2 P95H/wt) was 107% and 111%; in the assay on K562 (SRSF2 genotype: SRSF2 wt/wt), 108%; in the assay on MARIMO (SRSF2 genotype: SRSF2 P95H/wt) it was 108%; in the assay with MARIMO (SRSF2 genotype: SRSF2 wt/wt), 108%; in the assay on MOLM14 (SRSF2 genotype: SRSF2 P95H/wt), 103%; in the assay with MOLM14 (SRSF2 genotype: SRSF2 wt/wt), 108%. Further, the cell viability in the assay on OCI-AML2 (SRSF2 genotype: P95H/wt) was determined as 107%; with OCI-AML2 (SRSF2 genotype: wt/wt), 108%.
As to `C[C@@H](O)[C@H]1C(=O)N2C(C(=O)O)=C(S[C@@H]3CN[C@H](CNS(N)(=O)=O)C3)[C@H](C)[C@H]12` [Doripenem], the cell viability is 98.4% and 92.9% in the assay on K562 (SRSF2 genotype: SRSF2 P95H/wt); 97.5% in the assay on K562 (SRSF2 genotype: SRSF2 wt/wt); 93.2% in the assay on MARIMO (SRSF2 genotype: SRSF2 P95H/wt); 102% in the assay on MARIMO (SRSF2 genotype: SRSF2 wt/wt); 99.7% in the assay on MOLM14 (SRSF2 genotype: SRSF2 P95H/wt); 98.3% in the assay on MOLM14 (SRSF2 genotype: SRSF2 wt/wt). Moreover, the figures for the cell viability in the assay on OCI-AML2 (SRSF2 genotype: P95H/wt) and with OCI-AML2 (SRSF2 genotype: wt/wt) were 89.2% and 99%, respectively.
Consider `COc1ccc([C@@H]2CC(=O)c3c(O)cc(O[C@@H]4O[C@H](CO)[C@@H](O)[C@H](O)[C@H]4O[C@@H]4O[C@@H](C)[C@H](O)[C@@H](O)[C@H]4O)cc3O2)cc1` [Poncirin], for which the cell viability with K562 (SRSF2 genotype: SRSF2 P95H/wt) was 99.7% and 97.1%; in the assay with K562 (SRSF2 genotype: SRSF2 wt/wt), 99.2%; with MARIMO (SRSF2 genotype: SRSF2 P95H/wt) it was 97.8%; with MARIMO (SRSF2 genotype: SRSF2 wt/wt), 104%; with MOLM14 (SRSF2 genotype: SRSF2 P95H/wt) it was 102%; with MOLM14 (SRSF2 genotype: SRSF2 wt/wt) it was 94.7%. The cell viability in the assay on OCI-AML2 (SRSF2 genotype: P95H/wt) amounted to 95.1%; with OCI-AML2 (SRSF2 genotype: wt/wt), 96%.
Take `CCN(CC)CCOCCOC(=O)C1(c2ccccc2)CCCC1` [Pentoxyverine Citrate]: the cell viability with K562 (SRSF2 genotype: SRSF2 P95H/wt) was 98.4% and 105%; with K562 (SRSF2 genotype: SRSF2 wt/wt), 108%; with MARIMO (SRSF2 genotype: SRSF2 P95H/wt), 92.9%; with MARIMO (SRSF2 genotype: SRSF2 wt/wt) it was 104%; with MOLM14 (SRSF2 genotype: SRSF2 P95H/wt), 96.4%; with MOLM14 (SRSF2 genotype: SRSF2 wt/wt) it was 104%. In addition, the figures for the cell viability in the assay on OCI-AML2 (SRSF2 genotype: P95H/wt) and in the assay with OCI-AML2 (SRSF2 genotype: wt/wt) were 112% and 97%, respectively.
For the molecule `Oc1cc(CNC(=S)/C=C/c2cc(O)c(O)c(Br)c2)cc(O)c1O`, the cell viability in the assay with K562 (SRSF2 genotype: SRSF2 P95H/wt) was 20.1% and 32.5%; with K562 (SRSF2 genotype: SRSF2 wt/wt), 23.6%; in the assay on MARIMO (SRSF2 genotype: SRSF2 P95H/wt), 16.6%; in the assay on MARIMO (SRSF2 genotype: SRSF2 wt/wt), 23.2%; in the assay with MOLM14 (SRSF2 genotype: SRSF2 P95H/wt), 14.3%; in the assay with MOLM14 (SRSF2 genotype: SRSF2 wt/wt), 5.87%. Besides, the values for the cell viability in the assay with OCI-AML2 (SRSF2 genotype: P95H/wt) and in the assay on OCI-AML2 (SRSF2 genotype: wt/wt) were 28.1% and 26.9%, respectively.
With `CC(=O)O[C@@H]1C[C@@]23C[C@@]24CC[C@H](O[C@@H]2OC[C@@H](O)[C@H](O)[C@H]2O)C(C)(C)[C@@H]4CC=C3[C@]2(C)C[C@@H]3OC4(C[C@@H](C)[C@@H]3[C@@]12C)OC(O)C1(C)OC41` (stereo not given in full) [Cimicifugoside], the cell viability was 110% and 103% in the assay on K562 (SRSF2 genotype: SRSF2 P95H/wt); 105% with K562 (SRSF2 genotype: SRSF2 wt/wt); 109% in the assay with MARIMO (SRSF2 genotype: SRSF2 P95H/wt); 111% in the assay on MARIMO (SRSF2 genotype: SRSF2 wt/wt); 108% in the assay with MOLM14 (SRSF2 genotype: SRSF2 P95H/wt); 106% with MOLM14 (SRSF2 genotype: SRSF2 wt/wt). Further, the values for the cell viability with OCI-AML2 (SRSF2 genotype: P95H/wt) and in the assay on OCI-AML2 (SRSF2 genotype: wt/wt) were 99% and 96%, respectively.
For the molecule `Clc1ccc(C2(c3ccc(-c4cn[nH]c4)cc3)CCNCC2)cc1`, the cell viability with K562 (SRSF2 genotype: SRSF2 P95H/wt) was 44.6% and 48.5%; in the assay with K562 (SRSF2 genotype: SRSF2 wt/wt) it was 34.5%; in the assay on MARIMO (SRSF2 genotype: SRSF2 P95H/wt), 40.3%; in the assay on MARIMO (SRSF2 genotype: SRSF2 wt/wt) it was 45%; with MOLM14 (SRSF2 genotype: SRSF2 P95H/wt), 24.2%; in the assay with MOLM14 (SRSF2 genotype: SRSF2 wt/wt), 12.5%. Besides, the cell viability in the assay on OCI-AML2 (SRSF2 genotype: P95H/wt) is 21.6%; with OCI-AML2 (SRSF2 genotype: wt/wt), 27.4%.

For the origin of these results see the supplement of paper PMC10981050.
